Laboratory results published in PubChem BioAssay AID2528 (National Center for Advancing Translational Sciences (NCATS), 2010).
The campaign covered roughly 350,000 compounds. About 700 (0.2%) were called active. What follows is part of a selection rich in actives, with near analogues and random picks from the rest. A call without a number means that no potency is given here. Values without a mark were called inactive. Calls come from the whole dose curve; as a rule, active = well fitted inhibition curve with a large enough effect; inconclusive = small, poorly fitted or top-dose-only effect; inactive = flat fitted curve, though single readings scatter.

biological target: RecQ-like DNA helicase BLM (Homo sapiens) (UniProt P54132); assay: qHTS Assay for Inhibitors of Bloom's syndrome helicase (BLM); conditions: recombinant BLM DNA unwinding, fluorescence dequenching; series mostly up to 56.1 µM; note: nearly all actives have a fitted effect of over 35% in size
Potency is the fitted concentration of half-maximal effect.

Chain of RecQ-like DNA helicase BLM (Homo sapiens) (P54132 whole entry, looked up): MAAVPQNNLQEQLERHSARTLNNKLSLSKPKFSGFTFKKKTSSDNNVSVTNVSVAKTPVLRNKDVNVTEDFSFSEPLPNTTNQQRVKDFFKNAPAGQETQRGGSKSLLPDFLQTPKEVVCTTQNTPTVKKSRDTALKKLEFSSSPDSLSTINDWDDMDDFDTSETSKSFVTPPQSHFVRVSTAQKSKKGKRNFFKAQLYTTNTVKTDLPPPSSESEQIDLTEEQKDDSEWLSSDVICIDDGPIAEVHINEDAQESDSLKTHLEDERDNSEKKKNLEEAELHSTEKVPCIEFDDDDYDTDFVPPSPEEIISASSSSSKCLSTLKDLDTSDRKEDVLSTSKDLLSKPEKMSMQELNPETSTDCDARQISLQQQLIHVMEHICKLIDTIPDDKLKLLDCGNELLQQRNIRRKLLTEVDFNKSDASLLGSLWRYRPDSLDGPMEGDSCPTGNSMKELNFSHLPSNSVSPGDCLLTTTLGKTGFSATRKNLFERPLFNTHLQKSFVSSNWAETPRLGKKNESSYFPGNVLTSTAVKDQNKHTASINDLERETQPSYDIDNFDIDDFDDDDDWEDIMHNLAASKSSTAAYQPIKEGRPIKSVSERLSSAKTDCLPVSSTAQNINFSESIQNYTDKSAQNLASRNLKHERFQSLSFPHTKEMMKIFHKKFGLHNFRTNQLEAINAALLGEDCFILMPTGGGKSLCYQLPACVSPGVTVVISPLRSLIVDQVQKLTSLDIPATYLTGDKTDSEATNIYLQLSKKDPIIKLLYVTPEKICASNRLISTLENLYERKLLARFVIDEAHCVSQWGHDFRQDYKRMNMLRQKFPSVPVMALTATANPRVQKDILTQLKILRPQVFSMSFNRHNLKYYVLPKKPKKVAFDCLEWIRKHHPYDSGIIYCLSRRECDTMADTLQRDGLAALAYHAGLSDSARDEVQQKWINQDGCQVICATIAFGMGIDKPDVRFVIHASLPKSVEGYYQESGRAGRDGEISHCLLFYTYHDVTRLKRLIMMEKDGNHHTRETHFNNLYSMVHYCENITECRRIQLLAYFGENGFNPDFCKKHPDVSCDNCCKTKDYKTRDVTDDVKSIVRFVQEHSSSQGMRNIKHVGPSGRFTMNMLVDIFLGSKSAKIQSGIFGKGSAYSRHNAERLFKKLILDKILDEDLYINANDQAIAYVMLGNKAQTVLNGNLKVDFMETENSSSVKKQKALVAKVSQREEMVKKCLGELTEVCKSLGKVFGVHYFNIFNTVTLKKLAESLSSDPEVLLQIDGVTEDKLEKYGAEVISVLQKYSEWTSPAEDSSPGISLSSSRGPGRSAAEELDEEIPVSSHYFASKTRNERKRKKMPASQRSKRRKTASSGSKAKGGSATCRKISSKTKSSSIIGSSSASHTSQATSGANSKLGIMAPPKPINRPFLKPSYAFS

SMILES	Potency	activity change, negative = inhibition
CCC(C)NC(=O)c1c(N)n(/N=C/c2cccs2)c2nc3ccccc3nc12 (stereo unspecified)	inactive	
O=C(Nc1cc(C(=O)Nc2ccc(S(=O)(=O)O)cc2)cc(C(=O)Nc2ccc(S(=O)(=O)O)cc2)c1)Nc1cc(C(=O)Nc2ccc(S(=O)(=O)O)cc2)cc(C(=O)Nc2ccc(S(=O)(=O)O)cc2)c1	inactive	
CC1CN(C(=O)N2CCC(C(=O)NCc3ccco3)CC2)c2cc(Cl)ccc2O1 (stereo unspecified)	inactive	
CCC(C)[C@@H](N)C(=O)O (stereo partly specified)	inactive	
Cc1ccc(NS(=O)(=O)c2ccc(N/N=C/c3ccccc3OCC(=O)O)c([N+](=O)[O-])c2)c(C)c1	7.08 µM (active)	
O=C(c1cnccn1)N1CCC2(CCCN(Cc3ccccc3)C2)CC1	inactive	
CC(C)(O)CCC(O)[C@@](C)(O)C1CC[C@]2(O)C3=CC(=O)C4CC(O)C(O)C[C@]4(C)C3CC[C@]12C (stereo partly specified)	inactive	
COc1ccc(C2(C#N)CCC(C(=O)O)CC2)cc1OC1CCCC1 (stereo unspecified)	inactive	
C[C@H]1Cc2c(-c3ccccc3)nc3c(c2CO1)CN(S(=O)(=O)c1ccc(Cl)c2nonc12)CC3		-0.0157% [at 12.4 µM]
Cc1ccc(C(=O)O)cc1-c1ccc(/C=C2\SC(=O)N(CC(=O)Nc3ccc4c(c3)OCO4)C2=O)o1	25.1 µM (active)	
Cc1nc([N+](=O)[O-])cn1CC(=O)Nc1ccc2c(c1)OCO2	inactive	
COC(=O)c1ccc2c(c1)N(CC(=O)Nc1ccc(C)c(C)c1)C(=O)c1ccccc1S2	inactive	
C=C1CCN(C(CC(C)C)C(=O)N2CCOCC2)S(=O)(=O)c2ccccc21 (stereo unspecified)	inactive	
FC(F)(F)c1ccccc1-c1cc(NCc2ccccc2)ncn1	inactive	
Oc1ccc(N=Cc2c(O)ccc3ccccc23)cc1	31.6 µM (active)	
Cc1c(CC(=O)N2CCN(C(=O)C3COc4ccccc4O3)CC2)c(=O)oc2c(O)c(O)ccc12 (stereo unspecified)	8.91 µM (active)	
C=C1C([C@@]2(C)C(OC(C)=O)CC(=O)O[C@@](C)(COC(C)=O)C2CC(=O)OC)C(OC=O)C(OC(=O)C(O)C(C)CC)[C@]2(C)C(c3ccoc3)CC(=O)C12O (stereo partly specified)	inactive	
CCOc1[nH]n(-c2ccc(Cl)cc2)c(=O)c1C=Nc1ccc(O)cc1	inactive	
c1ccc(CSc2nnc(-c3ccco3)c(-c3ccco3)n2)cc1	14.1 µM (active)	
CCOc1ccc(OCC)c(NC(=O)CN(c2ccc(C)cc2)S(=O)(=O)c2c(C)n[nH]c2C)c1	inactive	
O=C(c1cnccn1)N1CCC2(CCN(Cc3cc(C(F)(F)F)cc(C(F)(F)F)c3)CC2)CC1	inactive	
CCc1nn(CC(=O)NCC(C)c2ccccc2)c(=O)c2cc3occc3n12 (stereo unspecified)	inactive	

SMILES	Potency	activity change, negative = inhibition
COC(=O)C1(C)C=CCN1C(=O)c1ccccc1 (stereo unspecified)	inactive	
CCc1nc(-c2cc(S(=O)(=O)N3CCN(c4ccc(OC)cc4)CC3)ccc2OC)no1	inactive	
COc1ccc(NC(=O)CSc2nc(N)c(-c3ccccc3)c(=O)[nH]2)cc1	inactive	
Cc1cccc(CNc2ccnc(-c3cccnc3)n2)c1	inactive	
COc1ccc(C(=O)N2CCC3(CCCN(C(c4ccccc4)c4ccccc4)C3)CC2)cc1	inactive	
C/C(CCN1CCCCc2nc(C)c(C)cc21)=N\O[C@@H](C)c1cn([C@@H]2COC[C@@H]2O)nn1		3.53% [at 12.4 µM]
O=C(c1ccncc1)N1CCC2(CCCN(C(c3ccccc3)c3ccccc3)C2)CC1	inactive	
CCOC(=O)Cn1c(=O)sc2cccc(Cl)c21	inactive	
C/C=C(\C)C(=O)OC1C(OC(=O)C2(C)OC2C)c2cc3ccc(=O)oc3cc2OC1(C)C (stereo unspecified)	inactive	
CC1(C)C=CC(=O)[C@]2(C)C1CC(=O)[C@]1(C)C2CC[C@@]2(C)C(c3ccoc3)OC(=O)C3OC321 (stereo partly specified)	inactive	
C=C(C)CNC(=S)N/N=C/c1ccccc1OCC(=O)O	inactive	
CCOC(=O)C1CCCN(C(=O)Cn2ncc3c(C)n(Cc4ccc(F)cc4)c(C)c3c2=O)C1 (stereo unspecified)	inactive	
COCCNC(=O)Nc1ccc2nc(-c3ccco3)c(-c3ccco3)nc2c1	12.6 µM (active)	
O=c1cc2nc(-c3ccccc3)nc(SCCOc3ccc(Cl)cc3)n2[nH]1	inactive	
CCCC(=O)Nc1ccc(NC(=O)c2sc3ccccc3c2Cl)cc1	inactive	
CCCC[C@@H]1C[C@H]1C(NC(=O)c1ccco1)c1ccc(C(=O)OC)cc1 (stereo partly specified)	inactive	
O=c1c(CCc2ccccc2)nc2cnc(N3CCNCC3)nc2n1Cc1cccs1	inactive	
CC(=O)OC1C([N+]2(C)CCCCC2)C[C@H]2C3CC[C@H]4C[C@H](OC(C)=O)C([N+]5(C)CCCCC5)CC4(C)C3CCC12C (stereo partly specified)	inactive	
CCCCC/C=C\C/C=C\C/C=C\CCCCC(=O)NCC(=O)O	inactive	
CCCc1nc2c(c(=O)c3ccccc3n2C)c(=O)n1C1CCCCCC1	inactive	
C#CCCCCCCCCCCCCCCCC(=O)O	inactive	
Clc1ccccc1CSc1nnc(-c2ccco2)c(-c2ccco2)n1	14.1 µM (active)	

SMILES	Potency	activity change, negative = inhibition
OCCC(O)CO (stereo unspecified)	inactive	
COc1ccc(NC(=O)COc2ccc(C(=O)OCC(=O)N(C)C3CCS(=O)(=O)C3)cc2OC)cc1 (stereo unspecified)	inactive	
CC[C@]1([C@H]2O[C@@H]([C@@H]3O[C@](O)(CO)[C@@H](C)C[C@H]3C)C[C@H]2C)CC[C@@H]([C@]2(C)CC[C@@]3(C[C@@H](O)[C@@H](C)[C@@H]([C@H](C)[C@H](OC)[C@H](C)C(=O)O)O3)O2)O1		2.14% [at 21.4 µM]
COc1ccc(Nc2ncc3c(n2)CCN(C(=O)OC(C)(C)C)C3)cc1	inactive	
Cc1c(CCNC(=O)c2ccc(C(F)(F)F)cc2)sc2nc(-c3ccc(F)cc3)nn12	inactive	
O=C(NCc1cccs1)c1cc(-c2ccccn2)nc2ccc(Br)cc12	inactive	
O=C(OCc1ccccc1)c1ccc(O)cc1	inactive	
Cc1cccc(-c2nc(SCc3ccc(Br)cc3)n3[nH]c(=O)cc3n2)c1	inactive	
CC(=O)N1CCC2(CCCN(Cc3ccc(C#N)cc3)C2)CC1	inactive	
COC(=O)C1=C(C(=O)OC)[C@@H]2N(Cc3ccccc3)c3ccccc3[C@@]23C[C@@H](C(=O)OC)N(S(=O)(=O)c2ccc(C(F)(F)F)cc2)C3=N1		0.18% [at 12.4 µM]
O=C(CSc1nccn1Cc1ccc(Cl)cc1)NCc1ccccc1	inactive	
Cc1cc(N=Nc2ccc3ccccc3c2)ccc1O	inactive	
COc1ccc(/C=C2/SC(=O)N(CCCCCC(=O)Nc3ccccc3C(=O)O)C2=S)cc1	inactive	
COc1c(O)c2c(=O)cc(OC)c3c4c(OC)cc(=O)c5c(O)c(OC)c6c(c(c1C[C@@](C)(O)[C@H]6C(C)=O)c23)c54	inactive	
O=c1cc(-c2ccc(O)cc2)oc2c(-c3cc(-c4cc(=O)c5c(O)cc(O)cc5o4)ccc3O)c(O)ccc12	inactive	
COc1cccc(Nc2nc(N)c([N+](=O)[O-])c(NCc3ccco3)n2)c1	3.55 µM (active)	
O=C(c1cnccn1)N1CCC[C@@]2(CCN(Cc3ccncc3)C2)C1	inactive	
Oc1c(C(c2ccc(F)cc2)N2CCN(Cc3ccccc3)CC2)sc2nc(-c3ccco3)nn12 (stereo unspecified)	inactive	
Oc1ccc(N=Cc2sc3ccccc3c2Cl)cc1	20 µM (active)	
COc1cccc(-c2cc(NCCc3c[nH]c4ccc(OC)cc34)ncn2)c1	inactive	
Cc1ccc(S(=O)(=O)NC(=O)COc2ccccc2C)cc1	inactive	
COC(=O)[C@H]1C[C@@H]1[C@H](NC(=O)Oc1ccc(F)cc1)c1ccccc1	inactive	

SMILES	Potency	activity change, negative = inhibition
Cc1ccc(N=C2NC(=O)/C(=C/C=C/c3ccco3)S2)cc1C	11.2 µM (active)	
COc1cccc([C@@H]2Oc3ccc(Br)cc3C(=O)[C@H]2OC(=O)NCCc2ccc(OC)c(OC)c2)c1	inactive	
Oc1ccc(Cl)c2c1CCC2	inactive	
COC(=O)[C@@]1(C)C=C[C@@H](Cc2ccccc2)N1C(C)=O	inactive	
CC(C)=CC1C(C(=O)O)C1(C)C (stereo unspecified)	inactive	
COc1ccc(-c2nc3c(c4c2C[C@H](c2ccccc2)OC4)CN(C(=O)C2CC2)CC3)c(C)c1		-3.76% [at 12.4 µM]
C[C@@H]1C[C@H]2[C@@H]3C[C@H](F)C4=CC(=O)C=C[C@@]4(C)[C@]3(F)[C@H](O)C[C@]2(C)[C@@]1(O)C(=O)CO	inactive	
CCc1c2c(nc3ccc(O)cc13)-c1cc3c(c(=O)n1C2)COC(=O)[C@]3(O)CC	inactive	
CC1(C)OC2CC(=O)OC[C@@]23C1CC(=O)[C@]1(C)C3CC[C@@]2(C)C(c3ccoc3)OC(=O)C3O[C@@]321 (stereo partly specified)	inactive	
COc1ccc2c(-c3ccccc3)cc(SCC(=O)N(C)C3CCS(=O)(=O)C3)nc2c1 (stereo unspecified)	inactive	
COc1ccc(S(=O)(=O)NCC(c2ccc(N(C)C)cc2)N2CCc3ccccc32)cc1OC (stereo unspecified)	inactive	
O=C(CCOc1ccccc1)N(Cc1cccnc1)c1nc2ccc(Cl)cc2s1	inactive	
COC(=O)c1cc(NC(=O)c2sc3ccccc3c2Cl)cc(C(=O)OC)c1	inactive	
Cn1c(N)c(C(=O)COC(=O)c2cc(C(F)(F)F)nc3c(C(F)(F)F)cccc23)c(=O)n(C)c1=O	inactive	
C/C=C/C=N/NC(=O)c1ccncc1	inactive	
COc1cc(OC)cc(-c2nnc(SCC(=O)Nc3ccc(C(=O)O)cc3)s2)c1	inactive	
CCCC[C@H]1C(=O)N(c2ccccc2)N(c2ccc(O)cc2)C1=O		2.14% [at 21.4 µM]
COC(=O)[C@@H]1C[C@@]2(O)[C@H](O)[C@H](O)[C@H](O)C[C@H]2N1CC1CCCCC1	inactive	
O=C1/C(=C\c2ccccc2Cl)SC(=S)N1CCC(=O)N1CCCc2ccccc21	inactive	
O=C(O)c1ccc(/C=C2/SC(=S)N(c3cccc(C(F)(F)F)c3)C2=O)cc1	inactive	
